Assay results reported in the supplement of paper PMC10515830.
Where a name gives a salt, the structure may show the parent alone.

These compounds were tested on Danio rerio larvae (5 dpf) (assay: difference in excitability vs DMSO (percentage points); higher = more excitable than DMSO). Settings: 10 µM; exposure time 6 h.
Method in brief: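 Wild-type 5 dpf zebrafish larvae in 96-well plates were given 100 µL egg water containing library compound at 10 µM final for 6 h. After 3 h of exposure, plates at 28.5 ℃ were photographed every 6 s during a 3-h programme of moving lines and 100 ms, 400Hz tones. Z-LaP Tracker (a DeepLabCut model) quantified each behaviour, averaged over 48 larvae per compound. Values are the compound mean minus the DMSO-vehicle control, in percentage points.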

**Q.** `COc1c(C)c2c(c(O)c1C/C=C(\C)CCC(=O)O)C(=O)OC2` [Mycophenolic Acid] was tested. Which difference in excitability did it give?
**A.** 2.6

**Q.** Which difference in excitability does the source give for `CCCc1nc(C(C)(C)O)c(C(=O)OCc2oc(=O)oc2C)n1Cc1ccc(-c2ccccc2-c2nnn[nH]2)cc1` [Olmesartan Medoxomil] here?
**A.** -0.702

**Q.** With `Cc1ccc(N(CC2=NCCN2)c2cccc(O)c2)cc1` [Phentolamine (mesylate)] as the compound, how does the difference in excitability read?
**A.** -0.363

**Q.** With `CNCCCC12CCC(c3ccccc31)c1ccccc12` [Maprotiline (hydrochloride)] as the compound, how does the difference in excitability read?
**A.** -2.87

**Q.** Which difference in excitability does the source give for `CC=CC(=O)N(CC)c1ccccc1C` [Crotamiton] here?
**A.** 0.486

**Q.** For `CCCCN1C[C@H](O)[C@@H](O)[C@H](O)[C@H]1CO` [N-Butyldeoxynojirimycin (hydrochloride)], which difference in excitability is on record?
**A.** -7.96

**Q.** With `CCCCC(C)(O)C/C=C/[C@H]1[C@H](O)CC(=O)[C@@H]1CCCCCCC(=O)OC` (mixture of isomers) [Misoprostol] as the compound, how does the difference in excitability read?
**A.** 9.78

**Q.** How did the difference in excitability turn out when `CCCCc1ncc(/C=C(\Cc2cccs2)C(=O)O)n1Cc1ccc(C(=O)O)cc1` [Eprosartan (mesylate)] was run?
**A.** 7.16

**Q.** For `CC(=O)OCC(=O)[C@@]12OC3(CCCC3)O[C@@H]1C[C@H]1[C@@H]3CCC4=CC(=O)C=C[C@]4(C)[C@@]3(F)[C@@H](O)C[C@@]12C` [Amcinonide], which difference in excitability is on record?
**A.** 8.43

**Q.** For `CN1C(=O)CC(C)(c2ccccc2)C1=O` (centres undefined) [Methsuximide], which difference in excitability is on record?
**A.** -3.21

**Q.** For `CC[C@H](Nc1ncnc2[nH]cnc12)c1nc2cccc(F)c2c(=O)n1-c1ccccc1`, which difference in excitability is on record?
**A.** 5.3

**Q.** Which difference in excitability does the source give for `CN(C)CCCN1c2ccccc2Sc2ccc(Cl)cc21` [Chlorpromazine (hydrochloride)] here?
**A.** 12.6

**Q.** For `Clc1ccc2c(c1)C(N1CCNCC1)=Nc1ccccc1O2` [Amoxapine], which difference in excitability is on record?
**A.** 6.07

**Q.** With `C=C1CC[C@H](O)C/C1=C/C=C1\CCC[C@]2(C)[C@@H]([C@H](C)/C=C/[C@H](C)C(C)C)CC[C@@H]12` [Vitamin D2] as the compound, how does the difference in excitability read?
**A.** 3.72

**Q.** Which difference in excitability does the source give for `Cc1cc2nc3c(=O)[nH]c(=O)nc-3n(C[C@H](O)[C@H](O)[C@H](O)COP(=O)(O)O)c2cc1C` [Riboflavin 5'-monophosphate (sodium salt hydrate)] here?
**A.** -1.24

**Q.** Which difference in excitability does the source give for `CNS(=O)(=O)CCc1ccc2[nH]cc(C3CCN(C)CC3)c2c1` [Naratriptan (hydrochloride)] here?
**A.** 8.93

**Q.** With `Cc1ccc(/C(=C\CN2CCCC2)c2cccc(/C=C/C(=O)O)n2)cc1` [Acrivastine] as the compound, how does the difference in excitability read?
**A.** 1.28

**Q.** `COC(=O)C1=C(C)NC(C)=C(C(=O)OCCN(C)Cc2ccccc2)C1c1cccc([N+](=O)[O-])c1` (centres undefined) [Nicardipine (hydrochloride)] was tested. Which difference in excitability did it give?
**A.** 7.46

**Q.** `C[C@H](CS)C(=O)N1CCC[C@H]1C(=O)O` [Captopril] was tested. Which difference in excitability did it give?
**A.** 1.66

**Q.** How did the difference in excitability turn out when `NCCNCCNCCN` [Trientine (hydrochloride)] was run?
**A.** 15.9

**Q.** For `COc1ccc2c(O[C@@H]3C[C@H]4C(=O)N[C@]5(C(=O)NS(=O)(=O)C6CC6)C[C@H]5/C=C\CCCCN(C)C(=O)[C@@H]4C3)cc(-c3nc(C(C)C)cs3)nc2c1C` [Simeprevir (sodium salt)], which difference in excitability is on record?
**A.** 13.8

**Q.** With `C[C@H](N[C@@H](CCc1ccccc1)C(=O)O)C(=O)N1CCC[C@H]1C(=O)O` [Enalaprilat (hydrate)] as the compound, how does the difference in excitability read?
**A.** -0.583

**Q.** How did the difference in excitability turn out when `Cc1nnc(SCC2=C(C(=O)O)N3C(=O)[C@@H](NC(=O)Cn4cnnn4)[C@H]3SC2)s1` [Cefazolin (sodium salt)] was run?
**A.** 9.87

**Q.** With `O=C(O)C1(C(=O)O)CCC1.[NH2-].[NH2-].[Pt+2]` [Carboplatin] as the compound, how does the difference in excitability read?
**A.** -3.06

**Q.** Which difference in excitability does the source give for `C[N+](C)(C)CCOC(N)=O` [Carbamoylcholine (chloride)] here?
**A.** 2.95

**Q.** `C[C@]12CCC(=O)C=C1CC[C@@H]1[C@@H]2[C@@H](O)C[C@@]2(C)[C@H]1CC[C@]2(O)C(=O)CO` [Hydrocortisone] was tested. Which difference in excitability did it give?
**A.** 1.87

**Q.** With `COC(=O)N[C@H](C(=O)N1CCC[C@H]1c1ncc(-c2ccc(-c3ccc(-c4cnc([C@@H]5CCCN5C(=O)[C@@H](NC(=O)OC)C(C)C)[nH]4)cc3)cc2)[nH]1)C(C)C` [Daclatasvir] as the compound, how does the difference in excitability read?
**A.** 18.7

**Q.** With `CC(C)(C)NC(=O)[C@H]1CC[C@H]2[C@@H]3CC[C@H]4NC(=O)C=C[C@]4(C)[C@H]3CC[C@]12C` [Finasteride] as the compound, how does the difference in excitability read?
**A.** 11.1

**Q.** With `CO[C@H]1C[C@@H]2CC[C@@H](C)[C@@](O)(O2)C(=O)C(=O)N2CCCC[C@H]2C(=O)O[C@H]([C@H](C)C[C@@H]2CC[C@@H](OCCO)[C@H](OC)C2)CC(=O)[C@H](C)/C=C(\C)[C@@H](O)[C@@H](OC)C(=O)[C@H](C)C[C@H](C)/C=C/C=C/C=C/1C` [Everolimus] as the compound, how does the difference in excitability read?
**A.** 1.38
